Experimental findings from PubChem BioAssay AID651558 (National Center for Advancing Translational Sciences (NCATS), 2012) are described below.

Each structure is given as a SMILES string. In all, about 1,200 compounds went through this assay and about 480 (40%) were called active. Not shown: some 29% with an inconclusive outcome. Some of the results follow. Values without a mark were called inactive. Calls come from the whole dose curve; as a rule, active = well fitted inhibition curve with a large enough effect; inconclusive = small, poorly fitted or top-dose-only effect; inactive = no such curve, though single readings can be large or run the other way.
% is set by controls: 0 for no effect and ±100 for the full control effect; potency is the fitted concentration of half-maximal effect.

This assay can be described thus: qHTS Assay to Find Inhibitors of Chronic Active B-Cell Receptor Signaling: Hit Validation in Primary Screen. Note: nearly all actives have a fitted effect of over 75% in size. The settings on record: ABC-DLBCL IkB-luc/CBR ratio luminescence, 4 h; series mostly up to 46.1 µM; activity change, negative = inhibition: at the top concentration. From the text: Diffuse large B-cell lymphoma (DLBCL) is the most common category of non-Hodgkin lymphoma, with ~20,000 new cases per year in the United States. DLBCL should be regarded as a collection of different neoplasms. Microarray gene expression analysis has defined two principal types of DLBCL, named for their similarity to normal B cell stages or activation states: a germinal center B-cell (GCB) type, and an activated B-cell (ABC) type. In ABC-DLBCL, a constitutive high-level activity of the NF-kappaB family of transcription factors has been observed (1) and NF-kappaB target genes are more highly expressed in ABC primary tumors than in GCB tumors. Functional studies have shown a constitutive high-level activity of the IkappaB (inhibitor of kappa-B) kinase (IKK) complex. […] Further analysis of DLBCL primary tumors for NF-kappaB target gene expression imply that although CARD11 is required for constitutive IKK activity in all ABC-DLBCL lines, mutations in CARD11 may be the root cause of IKK activation only in lines or tumors with such mutations. In other words, CARD11 mutations may explain NF-kappaB activation in only 10% of ABC-DLBCL cases. […] This process has been termed 'chronic active BCR signaling' (CABS). The goal of this screen is to find small-molecule inhibitors of the CABS pathway found in ABC-DLBCL lines using a cell-based assay that measures IkappaBalpa stability, which has already been extensively validated in the OCI-Ly3 line (PubChem AID:445; REF: 4). […] A cell-sensor assay for I-kappa-B-alpha stabilization has been developed. The assay uses green (CBG68) and red (CBR) emitting beetle luciferases [Chroma-GloTM developed by Promega Corp.] where the green luciferase is fused to IkappaBalpha and the red luciferase is present in its native state. Both luciferase genes are stably present in the TMD8 human ABC DLBCL cell line, but their expression is under the control of tetracycline-inducible promoters. Following the addition of doxycycline to induce expression of the luciferases, the green luminescence in control cultures rises only slowly because the CBG fusion partner IkappaBalpha is targeted by IKK activity for rapid degradation. In contrast, green luminescence rises rapidly in the presence of proteasome inhibitors or IKK inhibitors. The rise in red luminescence of CBR is not affected by proteasome or IKK inhibitors, and serves as normalization for cell number and nonspecific effects. Compounds were screened as a concentration-titration series that ranged from 46 uM to 3 nM. NIH Molecular Libraries Probe Production Network [MLPCN] NIH Chemical Genomics Center [NCGC] MLPCN Grant: R03 DA031086 PI Name: Dr. R. Eric Davis
Cells were seeded in 1536-well plates at 5000 cells/4uL in IMDM medium containing 0.5% FBS, w/o phenol red, 1% penicillin/streptomycin. Then, 23 nL of compounds or DMSO were delivered to each well using a pin tool. One uL 20ng/ml doxycycline was then dispensed into white solid 1536-well plates and the plates were incubated at 37C/5% C02 in a cell incubator for 4 hrs. Then 4 uL luminescent substrate mix (in-house prepared: 150 mM Tris-Cl, pH 7.6, 3 mM MgCl2, 1% Triton X-100, 5 mM DTT, 0.2 mM CoA, 0.15 mM ATP, 5 mM D-luciferin, final concentrations) was added to each well. The plate was incubated at r.t. for 10-15 min. The plates were measured on a ViewLux plate reader for green luminescence (540/20 nm filter) and red luminescence (618/8 nm filter). The green and red luminescent signals were corrected for red and green luminescence filter overlap using previously determined filter calibration constants (determined using the procedure outlined in the Promega Technical Manual; REF 4). The %Activity was determined from the ratio of corrected green/red luminescent values. MG132 were used as control. Green luminescent and ratio %Activity was determined by normalizing to the difference in signal between basal cells (0% Activity) and cells incubated with 10 uM of the proteasome inhibitor MG-132 (100% Activity). […]
Turning to `Cc1ccc(C(=O)c2cc([N+](=O)[O-])ccc2N2CCCCC2)cc1C`, the Potency is 6.51 µM (active).

With `COc1ccccc1-c1nc2c3ccccc3nc(=S)n2[nH]1`, the “activity change, negative = inhibition” value is -12.7%. For `CCOc1cc(/C=N/O)ccc1OCc1ccccc1F`, the “activity change, negative = inhibition” value was -15.1%. `COc1ccccc1-c1nnc2sc(-c3ccc(N(C)C)cc3)nn12`: the Potency was 1.16 µM (active). Same read-out and setting: the figure for `COc1cc(OC)cc(C(=O)N[C@H](C(=O)Nc2nc3ccccc3[nH]2)C(C)C)c1` is 1.84 µM (active). As to `NC(=S)N/N=C/c1ccccc1OC(=O)/C=C/c1ccccc1`, the “activity change, negative = inhibition” value is -8.27%. As to `CCOc1ccccc1C1C2=C(COC2=O)Nc2cc3c(cc21)OCO3` (stereo not given), the Potency was 1.3 µM (active). Same read-out and setting: the figure for `CCCOc1ccccc1C1CC(=O)Nc2cc3c(cc21)OCO3` (stereo not given) is 6.51 µM (active); for `COc1cc2c(c(OC)c1OC)-c1ccc(OC)c(=O)cc1[C@@H](NC(C)=O)CC2` it is 0.206 µM (active); for `NCCNC(=O)Cc1ccc(NC(=O)Cc2ccc(Nc3ncnc4c3ncn4[C@@H]3O[C@H](CO)[C@@H](O)[C@H]3O)cc2)cc1` it is 0.461 µM (active).

As for `CCN(CC)S(=O)(=O)c1ccc(N2CCOCC2)c(NC(=O)c2[nH]c(C)c(C(C)=O)c2C)c1`, the “activity change, negative = inhibition” value was 103%.

In the case of `CCOc1cc(Br)c(C=O)cc1OCC`, the Potency was 6.51 µM (active). As to `C/C(=N\N1C(=O)c2ccccc2NC1c1ccco1)c1ccccc1O` (stereo not given), the “activity change, negative = inhibition” value is -4.31%. The same measure, in the same setting: the figure for `COc1ccc(N2CC(C(=O)N3CCC(c4nc5ccccc5[nH]4)CC3)CC2=O)cc1` (stereo not given) is -2.79%. With `NC(=S)N/N=C/c1ncc(C(F)(F)F)cc1Cl`, the “activity change, negative = inhibition” value is 183%. In the case of `COc1ccc(C(=O)N[C@H](C(=O)Nc2nc3ccccc3[nH]2)C(C)C)cc1`, the Potency is 5.8 µM (active). In the case of `COc1ccc(C2=NOC(C(=O)NCc3ccc(F)cc3)C2)cc1` (stereo not given), the Potency was 18.4 µM (active). Take `O=C(Nc1ncc(Cc2ccc(SC(F)F)cc2)s1)c1ccc(OC(F)F)cc1`: the Potency was 0.651 µM (active). `O=C1N/C(=C/c2ccc(N3CCOCC3)o2)C(=O)N1c1ccccc1`: the Potency is 16.4 µM (active). Turning to `CCOc1ccc2c(c1)C(C)=CC(C)(C)N2S(=O)(=O)c1ccc(NC(C)=O)cc1`, the Potency was 1.3 µM (active). As for `COc1ccc(/C(C)=N/Nc2nc3ccccc3nc2C)cc1OC`, the “activity change, negative = inhibition” value is -8.71%. For `Cc1cccc(NC(=S)N/N=C/C(C)c2ccccc2)c1C` (stereo not given), the “activity change, negative = inhibition” value is -3.28%. `Cc1cccc(C(=O)Oc2ccc(/C=N/O)cc2)c1`: the “activity change, negative = inhibition” value was -21.3%. As for `O=C(CCl)Nc1cccc(S(=O)(=O)NC2=NCCCCC2)c1`, the Potency was 8.2 µM (active). With `O=C(NC(=S)Nc1cccc(F)c1)c1cccc([N+](=O)[O-])c1`, the “activity change, negative = inhibition” value was -2.56%.

For `Cc1ccc(/C=N/NC(=O)c2cc(-c3cccnc3)nc3ccccc23)cc1`, the Potency is 2.31 µM (active). In the case of `CC1=Nc2cc(C(=O)NCC3CCCO3)ccc2Sc2ccc(C)cc21` (stereo not given), the Potency was 7.31 µM (active). On to `OC[C@H]1O[C@@H](n2cnc3c(NC4CCCC4)nc(Cl)nc32)[C@H](O)[C@@H]1O`, for which the Potency was 1.3 µM (active). For the molecule `COc1cc(C(=O)O/N=C(\N)c2ccc([N+](=O)[O-])cc2)cc(OC)c1OC`, the “activity change, negative = inhibition” value was 51.1%. As to `CC1CCCN(c2ccc([N+](=O)[O-])cc2C(=O)c2ccccc2)C1` (stereo not given), the Potency is 3.26 µM (active).

`CN(C)c1ccc(C(=O)c2ccc(N(C)C)c3ccccc23)cc1`: the Potency is 0.291 µM (active). For the molecule `NC(=S)Nc1nc2ccccc2s1`, the “activity change, negative = inhibition” value was -0.485%.

On to `Cc1cccc(-n2c3nc(=O)[nH]c(=O)c-3cc3cc([N+](=O)[O-])ccc32)c1`, for which the Potency is 7.31 µM (active). Regarding `COc1cccc(Nc2sc(C(=O)c3ccc(Cl)cc3)c(N)c2C(=O)NCc2ccc(C)cc2)c1`, the Potency was 1.3 µM (active). `O=C(NC(=S)N1CCOCC1)c1cn(-c2ccccc2)nc1-c1ccccc1`: the “activity change, negative = inhibition” value is -5.47%. In the case of `COc1ccc(-c2cnc3c(c2)CCC3(C#N)C#N)cc1`, the Potency was 3.66 µM (active).

Turning to `CCOC(=O)c1cnc(Nc2nc3ccccc3o2)nc1CSC(=S)N1CCCCC1`, the “activity change, negative = inhibition” value was -3.65%. With `C[C@]12CCC(=O)C=C1CC[C@@H]1[C@@H]2[C@@H](O)C[C@@]2(C)[C@H]1CC[C@]2(O)C(=O)CO`, the “activity change, negative = inhibition” value was 53.5%. Regarding `CCC1=Nc2cc(C(=O)NCCCOC(C)C)ccc2Sc2ccc(C)cc21`, the Potency was 2.59 µM (active). For the molecule `CCCCn1c(-c2csc(C(C)C)c2)n[nH]c1=S`, the “activity change, negative = inhibition” value is -7.52%. As to `CNC(=O)[C@H]1O[C@@H](n2cnc3c(NCc4cccc(I)c4)ncnc32)[C@H](O)[C@@H]1O`, the Potency was 1.64 µM (active).

As for `COc1ccc(C2CC(c3ccncc3)=NN2c2ccc(S(N)(=O)=O)cc2)cc1` (stereo not given), the “activity change, negative = inhibition” value was 112%.

As to `O=C1CC(c2ccccc2)Cc2nc3ncnn3cc21` (stereo not given), the “activity change, negative = inhibition” value was -0.669%. Same read-out and setting: the figure for `Cc1csc(N/N=C/c2ccccn2)n1` is -0.0966%; for `Cc1ccc(NC(=S)NNC(C)(C)C)cc1` it is -1.5%. Consider `Oc1ccccc1N=Nc1ccccc1O`, for which the “activity change, negative = inhibition” value was 5.71%.

`CCOc1ccccc1N=NC1C(=O)N(C(N)=S)N=C1C` (stereo not given): the “activity change, negative = inhibition” value was 24.5%. Take `COc1cc(OC)c(OC)cc1/C=C/C(=O)c1ccc(NS(=O)(=O)c2ccc(C)cc2)cc1`: the Potency was 13 µM (active).

On to `CCOC(=O)C1CCN(S(=O)(=O)c2c(Cl)ccc3nonc23)CC1`, for which the Potency was 5.8 µM (active). `COc1ccccc1-c1nnc(Nc2nc3c(OC)cccc3s2)o1`: the Potency was 0.366 µM (active).
